# FLuc inh – inhibitors of firefly (Photinus pyralis) luciferase; Potency, µM (doses to about 115 µM), hits mostly inhibitors; 76,000 tested, 2.5% active; P08659; AID 1347043; purified P. pyralis luciferase, luminescence, biochemical; further: nearly all actives have a fitted effect of over 65% in size
#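 Purified 10nM P. pyralis luciferase with 10uM D-luciferin and 10uM ATP in 50mM Tris acetate pH 7.5, 10mM Mg acetate, 0.01% Tween-20, 0.05% BSA. qHTS titration; luminescence read by CCD imager.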
# HEK293 tox – cytotoxic compounds in HEK 293 cells. HEK 293 viability, ATP luminescence (CellTiter-Glo), 48-72 h. Potency, µM (highest dose often 115 µM), for the others: at the top dose activity change, negative = cytotoxicity, usual class: inhibitors. 94,000 tested, 6.6% active; further: nearly all actives have a fitted effect of over 60% in size
#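 Cells seeded first (HEK 293, 250 cells/well), then compound added by pintool. Incubation ran 48 or 72 hr at 37 degree Celsius. CellTiter-Glo was added and luminescence imaged after 10 min at room temperature.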
# 3T3 cytotox – NIH 3T3 cell cytotoxicity | Potency, µM (top dose mostly 96.7 µM), for the others: top-dose activity change, negative = cytotoxicity, actives largely listed as inhibitors | 94,000 tested, 4.3% active | NIH 3T3 viability, CellTiter-Glo ATP luminescence, 48-72 h; further: nearly all actives have a fitted effect of over 55% in size
#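 ATP-dependent luminescence (CellTiter-Glo) served as the viability signal for NIH 3T3 cells treated with compound for 48 or 72 hr at 37 °C.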
# NPR1 antag – human Npr1 receptor antagonism; P16066; HEK293 hNpr1 GloSensor cGMP, ANP-stimulated luminescence; Potency, µM (highest dose often 46.3 µM), for the others: at the top dose activity change, negative = inhibition, usual class: inhibitors; 76,000 tested, 1.6% active; calls by dose curve; further: nearly all actives have a fitted effect of over 60% in size
# Target sequence (P16066 whole entry, looked up): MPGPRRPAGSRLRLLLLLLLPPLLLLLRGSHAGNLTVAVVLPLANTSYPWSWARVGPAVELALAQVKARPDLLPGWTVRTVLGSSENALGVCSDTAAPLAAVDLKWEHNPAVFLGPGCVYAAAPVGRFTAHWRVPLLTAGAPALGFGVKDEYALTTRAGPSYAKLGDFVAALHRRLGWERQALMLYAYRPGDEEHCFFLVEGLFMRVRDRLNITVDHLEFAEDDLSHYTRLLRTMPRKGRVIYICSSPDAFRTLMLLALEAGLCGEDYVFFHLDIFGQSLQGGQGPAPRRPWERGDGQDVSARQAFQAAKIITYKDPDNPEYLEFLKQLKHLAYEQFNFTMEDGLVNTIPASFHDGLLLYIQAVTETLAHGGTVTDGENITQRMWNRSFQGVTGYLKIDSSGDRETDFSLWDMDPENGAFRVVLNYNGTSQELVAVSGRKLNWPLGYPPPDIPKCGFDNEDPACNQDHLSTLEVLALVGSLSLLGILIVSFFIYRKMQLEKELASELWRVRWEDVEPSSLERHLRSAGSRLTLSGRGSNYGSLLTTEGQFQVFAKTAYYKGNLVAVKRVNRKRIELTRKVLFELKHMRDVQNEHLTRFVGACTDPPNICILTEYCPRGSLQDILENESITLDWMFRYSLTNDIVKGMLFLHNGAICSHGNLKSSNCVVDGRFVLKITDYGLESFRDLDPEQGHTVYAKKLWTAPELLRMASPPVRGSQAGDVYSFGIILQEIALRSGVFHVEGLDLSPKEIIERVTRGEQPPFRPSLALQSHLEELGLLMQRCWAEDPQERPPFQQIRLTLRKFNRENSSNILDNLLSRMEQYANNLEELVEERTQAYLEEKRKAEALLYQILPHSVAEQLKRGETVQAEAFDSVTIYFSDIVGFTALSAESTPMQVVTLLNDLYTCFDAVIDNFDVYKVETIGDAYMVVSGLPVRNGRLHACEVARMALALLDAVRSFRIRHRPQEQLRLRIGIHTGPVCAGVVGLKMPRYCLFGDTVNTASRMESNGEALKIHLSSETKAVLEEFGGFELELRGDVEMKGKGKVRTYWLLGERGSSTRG
#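 Compound pre-incubated 30 min at room temperature on GloSensor-loaded HEK293 cells stably carrying hNpr1 and the pGS-40F cGMP biosensor. Stimulation uses hNppA at 0.1 nM final; luminescence is taken at baseline and 20 min post-agonist.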
# Active calls of the source: *; i = inactive; ? = inconclusive; . = not tested or not shown; [ ] = remark or other dose. In the library only some 11% were active in any assay of this set; here they are far more common. Unless noted, the call rests on the fitted dose curve; in most records, active means well fitted curve in the direction sought with a large enough effect; inconclusive means small, poorly fitted or top-dose-only effect, or another doubt; inactive means no such curve, though single readings can be large; an effect the other way counts as inactive or inconclusive. On the % scale 0 is the no-effect control and ±100 the full control effect; potency means the concentration at half of the fitted maximal effect.
SMILES,FLuc inh,HEK293 tox,3T3 cytotox,NPR1 antag
Cc1ccsc1C(=O)N1CCC2(CC1)CC(N(Cc1ccccc1)C1CC1)CCO2 (centres undefined),i,40µM*,?,-26%
C[C@H]1[C@@H]2[C@@H](O)C([C@H](C)C(=O)NCc3ccccn3)CC[C@@]2(C)CC[C@@H]1NC(=O)c1ccccc1 (some centres undefined),i,-1%,-20%,-3%
O=C(Cc1ccc(F)cc1)Nc1ccc2ncnc(N3CCCCC3)c2c1,i,?,35µM*,-16%
COc1ccc(C(=O)NC2CCN(C(=O)N3CC4CC(C3)[C@H]3CCCC(=O)N3C4)CC2)c(OC)n1 (some centres undefined),i,-8%,-5%,0%
COc1ccc(C(=O)NC[C@@H]2CC[C@H]3C[C@@H]2C3(C)C)cc1,i,100µM*,?,?
CO[C@H]1C(=O)N(C2CCN(C(=O)C(C)C)CC2)[C@H]1c1ccncc1,.,-9%,-26%,.
CC(C)NC(=O)C1CCCN(Cc2cccc(-c3ccsc3)c2)C1 (centres undefined),.,45µM*,?,.
CCN1c2cc(C(=O)Nc3cccc(SC)c3)ccc2C(=O)N2CCCCCC21 (centres undefined),i,22µM*,22µM*,?
CC1(C(=O)Nc2ccccc2)CN(Cc2ccccc2)Cc2ccc(N3CCOCC3)nc21 (centres undefined),i,?,?,-2%
COc1ccc(-n2cc(CN3CCN(C)C(C)C3)c(-c3cccc(F)c3)n2)cc1 (centres undefined),?,35µM*,32µM*,-4%
C[S+](=O)([O-])NC1CCN(c2nccc(Nc3ccccc3Cl)n2)CC1,.,-14%,-27%,.
COc1cccc(CC(=O)N2CCC3(CCC3OC)CC2)c1 (centres undefined),.,2%,-19%,.
COc1ccc(CC(=O)NC2CCCc3c2[nH]c2c(Cl)cccc32)cc1OC (centres undefined),i,28µM*,13µM*,?
C=CCC(=O)N(CC1CCN(CCc2ccccc2C)CC1)C1CCCC1,i,?,?,-2%
O=C(NCCc1ccc(Cl)cc1)c1ccc2nnc(Cc3ccco3)n2c1,.,-28%,?,.
CC1(COc2cccnc2)COc2ccc(C(=O)Nc3cccc(Cl)c3)cc2N1 (centres undefined),?,22µM*,?,28µM*
Cc1cc(C)cc(-c2ccc(CN3CCCC(NC(=O)c4ccncc4)C3)cc2)c1 (centres undefined),.,28µM*,25µM*,.
Cc1ccc(-c2cc3c(=O)n(CCNC(=O)c4cc(Cl)ccc4F)ccn3n2)cc1C,i,0%,1%,-1%
O=C1CC[C@]2(C(=O)NCc3ccccn3)CCCC[C@H]2N1CCc1ccccc1,i,-13%,-18%,-4%
CCOC(=O)[C@H]1[C@@H](O)C(=O)N(C(C)C)C12CCN(C(=O)c1ccc(NC(C)=O)cc1)CC2,.,-8%,?,.
CCCS(=O)(=O)N1CCCN(CC)C2(CCOCC2)C1,.,i,-3%,.
CC1(Cc2ccc3c(c2)OCO3)CCCN(CC(=O)NCc2ccco2)C1 (centres undefined),i,45µM*,-25%,?
O=C(Cc1ccc(F)cc1)N1CCC(C(=O)N2CCCC2c2nc3ccncc3[nH]2)CC1 (centres undefined),.,-6%,-7%,.
Cc1noc(C)c1-c1cc2cc(C(C)C)oc2c(Nc2ccn(C)n2)n1,i,63µM*,?,1%[70.6 µM]
O=C(Nc1cc(-c2ccccn2)nn1-c1ccccc1)c1ccc(Cl)cc1,.,-11%,-15%,.
SMILES,FLuc inh,HEK293 tox,3T3 cytotox,NPR1 antag
CC(C)n1cnnc1-c1nn(C)c2c1CN(C(=O)c1nn(C)c3ccccc13)CC2,i,0%,-7%,6%
COc1cccc(-c2cn3cc(C(=O)NCc4cccnc4)nc3s2)c1,.,32µM*,?,.
COCCc1noc([C@@H]2CN(Cc3ccc4c(c3)CCO4)C[C@H]2CO)n1,i,-21%,-18%,-1%
O=C(NCc1ccc(F)c(F)c1)c1ccc2oc(-c3ccccn3)nc2c1,.,?,-33%,.
CNc1nccc(N2CCC(CC(=O)NCCC(C)C)CC2)n1,i,32µM*,?,6%
Cn1cnc2ccc(-c3ccncc3)nc2c1=O,i,?,79µM*,3%[70.6 µM]
c1ccc(-c2cc3c(cn2)CN(Cc2c[nH]c4ccccc24)CCN3)cc1,?,45µM*,?,-9%[70.6 µM]
Cc1ccc(Nc2ccnc(N3CCCC3C(=O)NCc3cccc(F)c3)n2)cc1 (centres undefined),.,?,-26%,.

# From PubChem
